Shiga toxin inh: Shiga toxin inhibition | Vero cells, Shiga toxin protein synthesis inhibition reporter | inhibition, % at 38.7 µM | 290,000 tested, 9.2% active | AID 2315; in the data active means inhibition mostly above about 28%, no sharp cut-off; inactive means mostly below about 43%; further: 0% is about no effect
Pf growth 96h: P. falciparum growth inhibition at 96 hours; Potency, µM (series often up to 28.7 µM), for inactives: top-dose activity change, negative = inhibition, most hits filed as inhibitors; AID 504834; 320,000 tested, 6.9% active; P. falciparum luciferase reporter growth, 96 h; further: potency means the concentration at half of the fitted maximal effect; on the % scale 0 is the no-effect control and ±100 the full control effect
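Infected RBCs, 2% Hct / 0.05% parasitemia final; luciferase-reporter P. falciparum; cpd 96 h, 37 C, 5% CO2; luciferase detection reagent; luminescence.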
Cycloheximide cs: counter-screen hit for Shiga toxin inhibitors, cycloheximide. cell reporter, cycloheximide protein synthesis inhibition counterscreen. max response, %. 300,000 tested, 12% active; in the data active means max response mostly above about 13%, no sharp cut-off; inactive means mostly below about 14%; further: read at 38.3 µM for the half of the compounds with a filed dose; 0% is about no effect
Pf growth 48h: P. falciparum growth inhibition at 48 hours (one generation); Potency, µM (doses to about 28.7 µM), for the others: at the top dose activity change, negative = inhibition, usual class: inhibitors; AID 504832; 310,000 tested, 5.9% active; P. falciparum luciferase growth in erythrocytes, 48 h; further: potency means the concentration at half of the fitted maximal effect; on the % scale 0 is the no-effect control and ±100 the full control effect
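In quantitative HTS format, infected erythrocytes bearing luciferase-reporter parasites were treated for a single generation at 37 C. Luminescence after adding detection reagent served as the growth measure.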
* hit, by the source's call; i = inactive; ? = inconclusive; . = no result given; [ ] = remark or other dose. Rows were chosen to be rich in hits. Some 21% of all compounds tested hit in one or more screens of this group. Unless noted, the call rests on the fitted dose curve; in most records, active means well fitted inhibition curve with a large enough effect; inconclusive means small, poorly fitted or top-dose-only effect, or another doubt; inactive means no such curve, though single readings can be large or run the other way.

SMILES	Shiga toxin inh	Pf growth 96h	Cycloheximide cs	Pf growth 48h
c1cnc2ccc3ncccc3c2c1	35	-11%	14	-27%
c1ccc(CN2CCOCCOCCOCC2)cc1	20	8%	-2	-4%
COCCn1c(COc2ccc(C)cc2)nc2ccccc21	71*	?	42*	81%
COc1ccc(NC(=O)c2cccc(NC(=O)c3ccccc3)c2)c(OC)c1	-2	10µM*	-1	-25%
Cc1ccc(C(=O)CC(=O)c2cccc(F)c2)c(O)c1	77*	?	36*	.
O=C1COc2ccccc2N1Cc1c(F)cccc1Cl	27	10%	-6	-15%[0.00184 µM]
Cc1ccc(OCC(=O)Nc2ccc(F)cc2)cc1	40*	.	47*	68%
Nc1ccc2ncccc2c1	136*	?	48*	?
Cn1nnc2cc(C(=O)Nc3ccc(Cl)cc3)ccc21	36	101%	13	32%
CC(C)c1cc(C(=O)Nc2cccc(C(F)(F)F)c2)no1	121*	?	50*	.
O=C(CN1C2=NCCCN2c2ccccc21)c1ccc([N+](=O)[O-])cc1	-3	?	-1	1.9µM*
O=S(=O)(Oc1ccc(Cl)cc1)c1cccc2cccnc12	35	64%	16*	16%
CCOC(=O)/C=C/c1ccc2oc3ccccc3c(=O)c2c1	76*	108%	49*	236%
COC(=O)c1ccc(COC(=O)CNC(=O)c2ccc(-c3ccccc3)cc2)cc1	46*	40%	68*	1%
O=C(O)CO.[NH2-].[NH2-].[Pt+2]	.	1%	.	12%
NC(N)=N/N=C/c1cc([N+](=O)[O-])ccc1O	11	42%	12*	?
COc1ccc(C)cc1S(=O)(=O)NCC(c1ccc2c(c1)OCO2)N1CCN(C)CC1 (stereo not drawn)	.	1%	.	-10%
CC(C)CN(C(=O)c1cc2ccccc2o1)c1c(N)n(CC(C)C)c(=O)[nH]c1=O	-17	-4%	4	11%
C/C(=N\Nc1nncc2ccccc12)c1ccc(C(C)(C)C)cc1	98*	?	42*	10%
CC1CCCC(C)N1C(=O)CSc1ncccn1 (stereo not drawn)	-13	6%	1	3%
COc1ccc(NC(=O)c2ccc(CNc3c(N4CCCC4)c(=O)c3=O)cc2)cc1Cl	-19	?	-2	?
COc1c(F)c(F)c(C(=O)Nc2ccccc2N2CCN(C(C)=O)CC2)c(F)c1F	-23	94%	1	?
CCOC(=O)c1ccc(NC(c2ccc(N(C)C)cc2)P(=O)(OC(C)C)OC(C)C)cc1 (stereo not drawn)	2	23%	20	13µM*
O=C(CC1C(=O)NCCN1CC1CCCCC1)NCCCN1CCOCC1 (stereo not drawn)	-6	?	0	?
O=S(=O)(Oc1ccc(Cl)cc1)c1ccccc1	21*	.	21*	.
SMILES	Shiga toxin inh	Pf growth 96h	Cycloheximide cs	Pf growth 48h
CC(C)Cc1nc(N2CCC(C(N)=O)CC2)c2nnn(Cc3ccccc3)c2n1	14	10µM*	0	15µM*
Cc1ccc(C)c(NC(=S)N2CCC(NC(=O)c3ccc(F)cc3)CC2)c1	-3	5%	-2	-6%
CCCNC(=O)COc1ccc(-c2nn(C)c(=O)c3ccccc23)cc1	7	10%	8	4%
COc1ccc(CCN=Cc2c(C)[nH]n(-c3ccc([N+](=O)[O-])cc3)c2=O)cc1OC	2	-78%	1	-2%
CN1CCN(NC(=S)Nc2ccc(OC(F)F)cc2)CC1	1	1%	8	38%
COc1ccc(OCC(=O)OCC(=O)NC2CC2)cc1	.	2%	.	-9%
COc1ccc(C2Nc3ccccc3C(=O)N2NS(=O)(=O)c2ccccc2)cc1 (stereo not drawn)	-19	42%	4	-22%
CCOc1cccc(C(=O)Nc2ccccc2C(=O)N2CCN(C)CC2)c1	-8	4.7µM*	0	2%
CCOC(=O)c1ccc(NC(=S)NCCCN2CCCC2=O)cc1	-6	2.6µM*	4	44%
CC(=O)Nc1ccc(NC(=O)CCc2ccc(C)o2)cc1	-6	-15%	2	-2%
COc1ccc(-n2c(C)nc(=O)c(-c3ccccc3)c2C)cc1	-3	9.3µM*	-3	-19%
CCOCCn1c(COc2ccc(C)cc2)nc2ccccc21	40*	6%	37*	40%
Cc1ccc2c(c1)c(C)cc[n+]2Cc1ccccc1	-5	0.19µM*	0	0.37µM*
O=C(CN1C2=NCCCN2c2ccccc21)c1cccc(Br)c1	-9	?	-3	?
Cc1ccc(S(=O)(=O)N2CCC(C(=O)NCCc3ccccn3)CC2)cc1	-19	-5%	-3	-19%
Cc1ccc(NC(=O)CCc2ccc(C)o2)cc1	.	-26%	16*	52%
C=C(C)C1CC=C(C)/C(=N/NC(=O)c2ccc(NC(=O)c3cccc(C)c3)cc2)C1 (stereo not drawn)	13	0%	-1	-8%
CC(C)Sc1nnc(NC(=O)CCc2ccccc2)s1	7	5%	16	7%
COc1ccc(-c2noc(C3CCCN(C(=O)c4ccccc4C)C3)n2)cc1 (stereo not drawn)	10	?	1	?
O=C(CSc1nnc(NC(=O)c2ccc3c(c2)OCO3)s1)NCc1ccco1	35	452%	23*	340%
CC1CCN(C(=O)Cn2nnc(-c3ccccc3)n2)CC1	83*	?	30*	21%
O=c1c2ccccc2oc2cc(NCCCN3CCOCC3)ccc12	35*	-31%	40*	59%
CN(c1cccc(NC(=O)Nc2cccc(Cl)c2)c1)S(C)(=O)=O	94*	2%	37*	57%
Nc1ccc(Cl)c(S(=O)(=O)Nc2ccc(Cl)cc2)c1	-3	1%	-1	-2%
CCc1ccc(NC(=S)NCc2ccccc2)cc1	142*	?	34*	10%
SMILES	Shiga toxin inh	Pf growth 96h	Cycloheximide cs	Pf growth 48h
CCc1cc2c(nc1CC)CCN(CC/C(C)=N/OC[C@H]1O[C@H](c3ccccc3)C=C[C@@H]1Oc1ccc(OC)cc1)C2	-3	4.7µM*	-4	?
O=C(CCc1c[nH]c2ccccc12)N1CCCCCCC1	24	-12%	11	-19%
CC1CCN(C(=O)Cn2nnc(-c3ccc([N+](=O)[O-])cc3)n2)CC1	14	15µM*	3	47%
CCCOc1cccc(-c2nc3ccccc3c(=O)o2)c1	79*	?	51*	66%
Cc1nn(-c2ccccc2)c(C)c1/C=N/NC(=O)CSc1nnc(SCc2ccccc2Cl)s1	42	?	35*	30%
O=C(O)COCc1nc2ccccc2s1	-7	6%	-3	-47%
COc1ccc(Cl)cc1S(=O)(=O)N1CCN(C)CC1	13	-12%	-2	.
O=C(O)Cn1c(=O)c2c3c(sc2n(Cc2ccc(Cl)cc2Cl)c1=O)CCCC3	-10	18%	-3	2%
COc1ccc(C(CCNCc2ccc(N(C)C)cc2)C(C)C)cc1 (stereo not drawn)	-14	7.4µM*	-1	9.3µM*
CC(=O)N1CC(C)Sc2ccc(S(=O)(=O)NC(C)c3ccccc3)cc21 (stereo not drawn)	-8	13µM*	-4	-3%
